Data published in publication PMC7862700, “An all-to-all approach to the identification of sequence-specific readers for epigenetic DNA modifications on cytosine”.

Legend:
Experiment in all cases: DAPPL (digital affinity profiling via proximity ligation, sequencing); 10 mM Tris-HCl pH 7.5, 50 mM NaCl, 1 mM DTT, 4% glycerol, room temperature, 30 min; GST-TFs on glutathione beads, 16-mer random dsDNA library, 0.1% formaldehyde crosslink after washing; high values mean tight binding
Conditions in all cases: protein: recombinant; tags: N-terminal GST; dsDNA, one strand shown
ERF = target: T1, ERF (Homo sapiens, UniProt P50548 1-548)
T1 sequence: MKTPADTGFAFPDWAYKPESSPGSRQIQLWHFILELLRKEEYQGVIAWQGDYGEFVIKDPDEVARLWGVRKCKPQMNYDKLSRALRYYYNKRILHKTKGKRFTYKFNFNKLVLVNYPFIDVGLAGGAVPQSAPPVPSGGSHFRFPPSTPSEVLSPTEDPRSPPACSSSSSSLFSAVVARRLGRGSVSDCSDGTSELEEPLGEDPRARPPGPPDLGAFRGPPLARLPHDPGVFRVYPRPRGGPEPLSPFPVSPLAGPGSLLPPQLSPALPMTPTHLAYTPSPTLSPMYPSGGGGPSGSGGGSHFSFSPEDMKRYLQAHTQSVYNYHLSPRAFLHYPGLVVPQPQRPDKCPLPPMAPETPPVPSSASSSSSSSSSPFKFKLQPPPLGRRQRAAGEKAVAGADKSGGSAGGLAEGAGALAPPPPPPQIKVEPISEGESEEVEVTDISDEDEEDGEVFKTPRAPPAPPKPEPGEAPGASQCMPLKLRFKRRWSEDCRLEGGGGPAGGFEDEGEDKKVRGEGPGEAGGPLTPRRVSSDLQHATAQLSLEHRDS
Summary of the method: (§1)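 Beads coated with glutathione captured GST-fused human transcription factors that had been expressed in yeast, and the factors were then given DNA barcodes and pooled with a tag-only sample. The pools were incubated with 200 nmole of a random double-stranded 16-mer DNA library in Tris/NaCl/DTT/glycerol buffer for 30 min at room temperature, washed, crosslinked with 0.1% formaldehyde and proximity-ligated with BsaI/T4 ligase at 37 °C for 1 h. PCR amplification and Illumina NextSeq500 sequencing came last. Binding signal is each hexamer's read frequency for a factor divided by its frequency for the tag-only sample.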

ETV3L = target: T2, ETV3L (Homo sapiens, UniProt Q6ZN32 1-361)
T2 sequence: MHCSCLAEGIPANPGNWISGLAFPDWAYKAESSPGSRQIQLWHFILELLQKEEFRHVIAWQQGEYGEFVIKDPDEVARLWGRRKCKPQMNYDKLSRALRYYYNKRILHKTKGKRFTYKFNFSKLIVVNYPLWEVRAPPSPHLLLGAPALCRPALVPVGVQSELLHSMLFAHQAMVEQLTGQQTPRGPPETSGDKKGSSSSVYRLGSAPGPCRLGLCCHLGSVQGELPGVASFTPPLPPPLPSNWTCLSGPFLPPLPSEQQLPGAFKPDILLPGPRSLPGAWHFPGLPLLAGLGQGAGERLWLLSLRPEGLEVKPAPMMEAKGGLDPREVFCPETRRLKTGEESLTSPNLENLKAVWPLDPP
Summary of the method: as §1

ETS2 = target: T3, ETS2 (Homo sapiens, UniProt P15036 1-469)
T3 sequence: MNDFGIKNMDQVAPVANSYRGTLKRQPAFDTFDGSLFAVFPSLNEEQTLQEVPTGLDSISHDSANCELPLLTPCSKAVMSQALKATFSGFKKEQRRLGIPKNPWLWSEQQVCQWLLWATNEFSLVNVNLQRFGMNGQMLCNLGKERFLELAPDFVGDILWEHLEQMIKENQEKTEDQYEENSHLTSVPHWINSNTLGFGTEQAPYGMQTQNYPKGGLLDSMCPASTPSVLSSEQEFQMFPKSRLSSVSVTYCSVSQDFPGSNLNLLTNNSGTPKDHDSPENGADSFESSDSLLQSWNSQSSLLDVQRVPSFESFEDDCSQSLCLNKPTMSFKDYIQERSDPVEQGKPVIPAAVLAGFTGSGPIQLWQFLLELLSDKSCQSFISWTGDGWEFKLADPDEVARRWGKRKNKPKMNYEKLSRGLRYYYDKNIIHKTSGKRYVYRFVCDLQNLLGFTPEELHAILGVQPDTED
Summary of the method: as §1

SPDEF = target: T4, SPDEF (Homo sapiens, UniProt O95238 1-335)
T4 sequence: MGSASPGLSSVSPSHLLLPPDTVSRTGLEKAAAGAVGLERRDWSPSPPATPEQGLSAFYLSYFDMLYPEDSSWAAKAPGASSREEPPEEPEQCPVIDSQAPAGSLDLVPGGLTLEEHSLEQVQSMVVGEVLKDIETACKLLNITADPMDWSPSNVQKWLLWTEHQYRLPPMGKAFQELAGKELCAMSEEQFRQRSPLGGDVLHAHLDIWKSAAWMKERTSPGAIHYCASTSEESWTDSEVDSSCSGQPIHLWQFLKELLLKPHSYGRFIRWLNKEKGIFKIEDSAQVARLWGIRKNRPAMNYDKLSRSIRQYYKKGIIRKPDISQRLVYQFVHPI
Summary of the method: as §1

ETV7 = target: T5, ETV7 (Homo sapiens, UniProt Q9Y603 1-341)
T5 sequence: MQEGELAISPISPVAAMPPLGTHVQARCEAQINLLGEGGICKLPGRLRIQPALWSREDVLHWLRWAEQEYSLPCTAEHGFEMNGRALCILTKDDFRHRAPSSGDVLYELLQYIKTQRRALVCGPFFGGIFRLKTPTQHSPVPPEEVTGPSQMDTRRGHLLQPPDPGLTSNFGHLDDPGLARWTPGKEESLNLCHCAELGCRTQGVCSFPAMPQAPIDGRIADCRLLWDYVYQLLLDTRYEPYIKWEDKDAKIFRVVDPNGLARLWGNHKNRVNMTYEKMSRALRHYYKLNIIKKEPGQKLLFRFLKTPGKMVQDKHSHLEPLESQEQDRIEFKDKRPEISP
Summary of the method: as §1

ELF5 = target: T6, ELF5 (Homo sapiens, UniProt Q9UKW6-2 1-255)
T6 sequence: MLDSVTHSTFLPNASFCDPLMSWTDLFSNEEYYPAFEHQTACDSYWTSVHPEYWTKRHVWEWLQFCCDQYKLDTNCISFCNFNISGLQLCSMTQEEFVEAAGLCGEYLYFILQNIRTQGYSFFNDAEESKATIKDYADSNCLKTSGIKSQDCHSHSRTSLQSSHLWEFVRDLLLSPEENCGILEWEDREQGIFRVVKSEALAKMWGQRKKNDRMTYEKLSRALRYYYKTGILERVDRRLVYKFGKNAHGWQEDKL
Summary of the method: as §1

ETV3 = target: T7, ETV3 (Homo sapiens, UniProt P41162-2 1-143)
T7 sequence: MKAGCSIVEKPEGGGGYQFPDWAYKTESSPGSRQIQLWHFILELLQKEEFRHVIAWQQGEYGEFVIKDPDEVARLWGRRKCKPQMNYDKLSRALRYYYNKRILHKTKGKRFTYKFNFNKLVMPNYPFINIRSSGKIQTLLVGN
Summary of the method: as §1

ETV6 = ETV6 (Homo sapiens, UniProt P41212 1-452)
Chain of ETV6 (P41212 whole entry): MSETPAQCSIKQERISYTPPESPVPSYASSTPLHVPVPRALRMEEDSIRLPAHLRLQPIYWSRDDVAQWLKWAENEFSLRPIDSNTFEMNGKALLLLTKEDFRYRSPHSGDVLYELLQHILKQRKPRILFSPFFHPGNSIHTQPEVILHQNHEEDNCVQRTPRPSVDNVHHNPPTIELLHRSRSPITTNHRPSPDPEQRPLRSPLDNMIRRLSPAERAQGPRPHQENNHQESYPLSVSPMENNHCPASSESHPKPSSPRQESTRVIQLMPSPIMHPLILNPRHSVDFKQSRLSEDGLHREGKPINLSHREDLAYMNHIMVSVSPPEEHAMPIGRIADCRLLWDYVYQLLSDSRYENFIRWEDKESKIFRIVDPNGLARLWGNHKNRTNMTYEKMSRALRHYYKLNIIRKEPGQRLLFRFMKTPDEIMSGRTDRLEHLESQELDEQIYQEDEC
Summary of the method: as §1

CTTCAG
binding signal (ERF): 1.27 fold enrichment (6-mer frequency, TF over GST control)
binding signal (ETV3L): 1.26 fold enrichment (6-mer frequency, TF over GST control)
binding signal (ETS2): 1.33 fold enrichment (6-mer frequency, TF over GST control)
binding signal (SPDEF): 1.34 fold enrichment (6-mer frequency, TF over GST control)
binding signal (ETV7): 1.29 fold enrichment (6-mer frequency, TF over GST control)
binding signal (ELF5): 1.35 fold enrichment (6-mer frequency, TF over GST control)
binding signal (ETV3): 1.17 fold enrichment (6-mer frequency, TF over GST control)
binding signal (ETV6): 1.37 fold enrichment (6-mer frequency, TF over GST control)

CTCTAG
binding signal (ERF): 1.31 fold enrichment (6-mer frequency, TF over GST control)
binding signal (ETV3L): 1.28 fold enrichment (6-mer frequency, TF over GST control)
binding signal (ETS2): 1.26 fold enrichment (6-mer frequency, TF over GST control)
binding signal (SPDEF): 1.24 fold enrichment (6-mer frequency, TF over GST control)
binding signal (ETV7): 1.27 fold enrichment (6-mer frequency, TF over GST control)
binding signal (ELF5): 1.22 fold enrichment (6-mer frequency, TF over GST control)
binding signal (ETV3): 1.4 fold enrichment (6-mer frequency, TF over GST control)
binding signal (ETV6): 1.34 fold enrichment (6-mer frequency, TF over GST control)

AACTAA
binding signal (ERF): 1.36 fold enrichment (6-mer frequency, TF over GST control)
binding signal (ETV3L): 1.25 fold enrichment (6-mer frequency, TF over GST control)
binding signal (ETS2): 1.4 fold enrichment (6-mer frequency, TF over GST control)
binding signal (SPDEF): 1.31 fold enrichment (6-mer frequency, TF over GST control)
binding signal (ETV7): 1.33 fold enrichment (6-mer frequency, TF over GST control)
binding signal (ELF5): 1.38 fold enrichment (6-mer frequency, TF over GST control)
binding signal (ETV3): 1.29 fold enrichment (6-mer frequency, TF over GST control)
binding signal (ETV6): 1.42 fold enrichment (6-mer frequency, TF over GST control)

TCCTAA
binding signal (ERF): 1.55 fold enrichment (6-mer frequency, TF over GST control)
binding signal (ETV3L): 1.36 fold enrichment (6-mer frequency, TF over GST control)
binding signal (ETS2): 1.49 fold enrichment (6-mer frequency, TF over GST control)
binding signal (SPDEF): 1.6 fold enrichment (6-mer frequency, TF over GST control)
binding signal (ETV7): 1.48 fold enrichment (6-mer frequency, TF over GST control)
binding signal (ELF5): 1.5 fold enrichment (6-mer frequency, TF over GST control)
binding signal (ETV3): 1.45 fold enrichment (6-mer frequency, TF over GST control)
binding signal (ETV6): 1.55 fold enrichment (6-mer frequency, TF over GST control)

ACAATT
binding signal (ERF): 1.25 fold enrichment (6-mer frequency, TF over GST control)
binding signal (ETV3L): 1.23 fold enrichment (6-mer frequency, TF over GST control)
binding signal (ETS2): 1.29 fold enrichment (6-mer frequency, TF over GST control)
binding signal (SPDEF): 1.13 fold enrichment (6-mer frequency, TF over GST control)
binding signal (ETV7): 1.21 fold enrichment (6-mer frequency, TF over GST control)
binding signal (ELF5): 1.32 fold enrichment (6-mer frequency, TF over GST control)
binding signal (ETV3): 1.27 fold enrichment (6-mer frequency, TF over GST control)
binding signal (ETV6): 1.25 fold enrichment (6-mer frequency, TF over GST control)

CCCGCA
binding signal (ERF): 1.24 fold enrichment (6-mer frequency, TF over GST control)
binding signal (ETV3L): 1.22 fold enrichment (6-mer frequency, TF over GST control)
binding signal (ETS2): 1.18 fold enrichment (6-mer frequency, TF over GST control)
binding signal (SPDEF): 1.27 fold enrichment (6-mer frequency, TF over GST control)
binding signal (ETV7): 1.31 fold enrichment (6-mer frequency, TF over GST control)
binding signal (ELF5): 1.27 fold enrichment (6-mer frequency, TF over GST control)
binding signal (ETV3): 1.2 fold enrichment (6-mer frequency, TF over GST control)
binding signal (ETV6): 1.25 fold enrichment (6-mer frequency, TF over GST control)

ATGAAT
binding signal (ERF): 1.16 fold enrichment (6-mer frequency, TF over GST control)
binding signal (ETV3L): 1.14 fold enrichment (6-mer frequency, TF over GST control)
binding signal (ETS2): 1.17 fold enrichment (6-mer frequency, TF over GST control)
binding signal (SPDEF): 1.06 fold enrichment (6-mer frequency, TF over GST control)
binding signal (ETV7): 1.19 fold enrichment (6-mer frequency, TF over GST control)
binding signal (ELF5): 1.09 fold enrichment (6-mer frequency, TF over GST control)
binding signal (ETV3): 1.2 fold enrichment (6-mer frequency, TF over GST control)
binding signal (ETV6): 1.15 fold enrichment (6-mer frequency, TF over GST control)

CCCCAA
binding signal (ERF): 1.06 fold enrichment (6-mer frequency, TF over GST control)
binding signal (ETV3L): 1.2 fold enrichment (6-mer frequency, TF over GST control)
binding signal (ETS2): 1.13 fold enrichment (6-mer frequency, TF over GST control)
binding signal (SPDEF): 1.11 fold enrichment (6-mer frequency, TF over GST control)
binding signal (ETV7): 1.1 fold enrichment (6-mer frequency, TF over GST control)
binding signal (ELF5): 1.12 fold enrichment (6-mer frequency, TF over GST control)
binding signal (ETV3): 1.15 fold enrichment (6-mer frequency, TF over GST control)
binding signal (ETV6): 1.14 fold enrichment (6-mer frequency, TF over GST control)

TAAATT
binding signal (ERF): 1.3 fold enrichment (6-mer frequency, TF over GST control)
binding signal (ETV3L): 1.32 fold enrichment (6-mer frequency, TF over GST control)
binding signal (ETS2): 1.17 fold enrichment (6-mer frequency, TF over GST control)
binding signal (SPDEF): 1.21 fold enrichment (6-mer frequency, TF over GST control)
binding signal (ETV7): 1.27 fold enrichment (6-mer frequency, TF over GST control)
binding signal (ELF5): 1.19 fold enrichment (6-mer frequency, TF over GST control)
binding signal (ETV3): 1.21 fold enrichment (6-mer frequency, TF over GST control)
binding signal (ETV6): 1.28 fold enrichment (6-mer frequency, TF over GST control)
